Sm TGR inh: S. mansoni TGR enzyme inhibition | Potency, µM (top dose mostly 114 µM), without a hit: at the top dose activity change, negative = inhibition, hits mostly inhibitors | AID 485364 | Q962Y6 | purified TGR, DTNB reduction, TNB absorbance 405 nm | 360,000 compounds, 3% hits; active = well fitted inhibition curve with a large enough effect; inconclusive = small, poorly fitted or top-dose-only effect; inactive = no such curve, though single readings can be large or run the other way; also: % is scaled to controls: 0 for no effect and ±100 for the full control effect; nearly all actives have a fitted effect of over 60% in size
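First, TGR (20 nM dispensed) and NADPH were mixed with compound. Second, a 15 min room-temperature incubation followed. Third, further NADPH and then DTNB were added to start the reaction. Finally, TNB absorbance was monitored kinetically.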
SARS PLP yeast: blocks SARS-CoV papain-like protease in a yeast assay; S. cerevisiae expressing SARS-CoV PLpro, growth rescue; 330,000 compounds, 0.19% hits; Potency, µM (titrated, usually from 32.9 µM), for the others: at the top dose activity, positive = growth rescue, most hits filed as activators; calls by dose curve; also: 0% is about no effect; nearly all actives have a fitted effect of over 55% in size
The depositor's hits bear a star; ? = inconclusive; nt = no result shown. Sampled rows, rich in hits. Any-hit rate of the full collection: about 3%. Potency is read from the fitted curve at half-maximal effect.

SMILES	Sm TGR inh	SARS PLP yeast
COc1ccc(CNC(=O)c2cc3cc(S(=O)(=O)N4CCCCC4)ccc3n2C)c(OC)c1	6%	nt
Cc1ccc(NC(=O)C(CC(C)C)N2Cc3ccccc3C2=O)cc1F (centres undefined)	1%	nt
O=C1c2c(O)cccc2C(C2OC(CO)[C@@H](O)[C@H](O)[C@H]2O)c2cc(CO)cc(O)c21 (some centres undefined)	40µM*	4%
O=C(CSc1ccc(-c2ccccc2)nn1)NC1CCCCC1	-22%	nt
O=C(/C=C/c1ccc(O)c(O)c1)OC(Cc1ccc(O)c(O)c1)C(=O)O (centres undefined)	35µM*	2%
CCCc1nn2c(=O)cc(COC(=O)c3ccc(NC(=O)CCc4ccccc4)cc3)nc2s1	0%	nt
CCC(=O)Nc1ccc(Cl)c(NC(=S)NC(=O)c2ccco2)c1	?	-13%
O=C1NC(=S)S/C1=C\c1coc2ccccc2c1=O	?	-2%
CN1CCc2c(C#N)c(Cl)nc(Cl)c2C1	32µM*	5%
COc1ccc(C(=O)CCNc2ccc(F)cc2)cc1	3.2µM*	0%
COc1cccc(CC2(CO)CCCN(Cc3ccc(CO)o3)C2)c1 (centres undefined)	-26%	2%
O=C(Nc1nc2ccccc2s1)c1cnccn1	-6%	-10%
Clc1ccc(-c2nc3nc4ccccc4nc3n2Cc2ccco2)cc1	20µM*	-11%
CCOC(=O)c1ccc(S(=O)(=O)N2CCN(C(C)=O)CC2)cc1	8%	-2%
O=C(c1ccc(CS(=O)(=O)c2c(Cl)cccc2Cl)o1)N1CCCC1	35µM*	0%
Cc1c(F)cccc1NC(=O)C1CCCN1S(=O)(=O)c1ccc(F)cc1 (centres undefined)	-8%	nt
COc1ccccc1N1CCN(c2ccc(-c3nc(-c4ccccc4)no3)cc2[N+](=O)[O-])CC1	-2%	nt
O=C(CSc1ccc(-c2ccco2)nn1)Nc1ccccc1	7.1µM*	-1%
O=C1[C@@H]2Cc3c([nH]c4ccccc34)[C@@H](c3ccccc3)N2C(=O)[C@@H]2Cc3c([nH]c4ccccc34)[C@@H](c3ccccc3)N12	-10%	-7%
Cc1cc2c(s1)c1c(C)nn(Cc3ccc(F)cc3)c(=O)c1n2C	0%	4%
Oc1cc2c(cc1CN1CCN(c3ccc(F)cc3)CC1)OCO2	2.5µM*	1%
CCCn1c(SCC(=O)c2ccc3c(c2)NC(=O)CO3)nc2ccccc21	40µM*	-4%
COc1cccc(CN2CCNC(=O)C2CC(=O)NC2CCCC2)c1OC (centres undefined)	?	1%
O=C(CCNc1ccc(Cl)cc1)c1cccs1	16µM*	3%
O=C(CSc1nnc(-c2ccncc2)n1-c1ccccc1)Nc1ccc(Br)cc1	-1%	nt
SMILES	Sm TGR inh	SARS PLP yeast
COc1ccc(N(C)C(=O)c2cc(S(=O)(=O)N3CCc4ccccc43)cn2C)c(OC)c1	-12%	nt
COc1ccc(N(C(=O)c2ccncc2)S(=O)(=O)c2cccs2)cc1	25µM*	-10%
C=CCNC(=O)/C(C#N)=C\c1cc(Cl)c(O)c(OCC)c1	40µM*	1%
COc1cccc(CNC(=O)c2ccc3nc(N4CCCCC4)sc3c2)c1OC	0%	nt
O=C(/C=C/c1ccco1)OCc1nnc(-c2ccc(Cl)cc2)o1	11µM*	-2%
O=[N+]([O-])c1ccc(C(c2sc3nc(-c4ccco4)nn3c2O)N2CCN(c3cccc(Cl)c3)CC2)cc1 (centres undefined)	-1%	nt
Cc1ccc2cc(C3C(C#N)=C(N)Oc4c3ccc3cccnc43)c(=O)[nH]c2c1 (centres undefined)	11µM*	27%
COc1ccccc1NC(=O)CCCOc1cc(=O)n(C)c2ccccc12	4%	nt
CN(C(=O)CSc1nc2c(c(=O)[nH]1)CCCC2)c1ccccc1	3%	nt
Oc1c(Br)cc(Br)cc1C=Nc1cccnc1	?	-2%
Cc1cc2n(n1)CCCN2C(=O)Nc1cccc(C)c1C	1%	nt
Cc1ccccc1CS(=O)(=O)CCC(=O)NCCCN1CCN(c2ccccc2F)CC1	9%	-2%
C=CCNC(=O)c1c(N)n(Cc2ccco2)c2nc3ccccc3nc12	45µM*	5%
Cc1c(Cl)cccc1NC(=O)C(=O)NCC(c1cccnc1)N1CCN(c2ccccc2)CC1 (centres undefined)	-5%	nt
CCCCCC(O)(c1ccc(OCC)cc1)C(CN1CCOCC1)c1ccccc1 (centres undefined)	-13%	-3%
CCCCOc1ccccc1C(=O)Nc1nonc1-c1ccccc1	-4%	nt
COc1ccccc1N1CCN(/N=C/C=C\c2ccccc2[N+](=O)[O-])CC1	10%	-4%
Clc1ccccc1Cc1noc(CN2CCN(Cc3ccccn3)CC2)n1	18µM*	1%
Cc1cccc(NC(=O)c2cc3c([nH]c2=O)CC(c2ccccc2)CC3=O)c1 (centres undefined)	-1%	nt
COc1ccc(NC(=O)CN(C)C(=O)c2cc(-c3ccc(OC)cc3)nc3ccccc23)cc1	-7%	-1%
COc1ccc(CN2CCNC(=O)C2CC(=O)NC2CCCC2)c(OC)c1 (centres undefined)	-35%	-2%
Cc1ccccc1-c1nc(CS(=O)(=O)CC(=O)NC2CCCCC2C)c(C)o1 (centres undefined)	?	3%
Cc1ccc(S(=O)(=O)CC#CCOC(=O)c2ccc([N+](=O)[O-])cc2)cc1	0.63µM*	-14%
C#CC(C)(C)NS(=O)(=O)c1cc(-c2nnc(Nc3ccc(C)cc3)c3ccccc23)ccc1C	5%	nt
Cc1cccn2cc(-c3cccc(NC(=O)C(C)C)c3)nc12	0%	nt
SMILES	Sm TGR inh	SARS PLP yeast
Cc1cccc(N2CCN(C(=O)c3cc(S(=O)(=O)N4CCC(C)CC4)cn3C)CC2)c1C	7%	nt
CCOc1ccc(CC(=O)C2C(=O)CCCC2=O)cc1OCC	32µM*	2%
CCOc1ccc(S(=O)(=O)N2CCN(S(=O)(=O)c3ccc(C(C)=O)cc3)CC2)cc1	-19%	12%
N#C/C(=N\Nc1ccc(S(=O)(=O)N2CCCCCC2)cc1)C(N)=S	nt	7%
CC(C)(C)C1CCC(=NNC(=O)c2cc3c(s2)CCCC3)CC1 (centres undefined)	-10%	-9%
CC(C)c1ccc(N2C(=O)NC(=O)/C(=C/C=C/c3ccco3)C2=O)cc1	?	-17%
O=P(C(Cl)Cl)(N1CCOCC1)N1CCOCC1	-8%	-7%
COc1cc(C2CC(=O)Nc3c2c(=O)n(C)c2ncnn32)cc(OC)c1OC (centres undefined)	7%	nt
CC(C)(C)c1cc(CN2CCN(CCO)CC2)cc(C(C)(C)C)c1O	2.5µM*	-32%
CN1C(=O)C(C)(C)c2cc(S(=O)(=O)N3CCCC3C(=O)Nc3ccc(F)cc3)ccc21 (centres undefined)	3%	nt
O=C(CCS(=O)(=O)c1ccccc1)N(Cc1cccnc1)c1nc2c(Cl)cccc2s1	1.6µM*	nt
O=C(Cn1nc(Cl)nc1Cl)c1ccccc1	1%	-2%
CCN(CC)c1ccc(NC(=O)c2c(C)nn(-c3ccc(F)cc3)c2-n2cccc2)c(C)c1	-6%	nt
CCOC(=O)CNC(=O)Nc1cc(C(=O)NCc2ccc(C(C)C)cc2)ccc1N1CCCC1	7%	nt
O=C(CSc1ccc(-c2ccco2)nn1)N1CCCCCC1	25µM*	1%
Cc1ccc(Nc2c(-c3cccnc3)nc3ccc(Cl)cn23)cc1	6%	nt
CN1CCN(CC(=O)c2cc(C(C)(C)C)c(O)c(C(C)(C)C)c2)CC1	-29%	-1%
Cc1ccc(NC2=C(Cl)C(=O)OC2OC(C)C)cc1 (centres undefined)	2%	-8%

Screens deposited in PubChem BioAssay by National Center for Advancing Translational Sciences (NCATS).
